Test results taken from PubChem BioAssay (Tox21).
Several values for one entry are separate records, joined by “and”; a condition that tells them apart may be missing. Equal entries are not always repeated. Records with an inconclusive call do not appear. Entries that show only a call come without a potency. Some structures have more than one record in an assay (separate samples or runs), and their calls can disagree. Activity calls are given as the source filed them. Unless noted, calls come from the whole dose curve; as a rule, active = well fitted curve in the direction sought with a large enough effect in the repeat runs; inconclusive = weak or mixed curves; inactive = no such curve, though single readings can be large; an effect the other way counts as inactive or inconclusive.

Experiments:
[1] = qHTS assay to identify small molecule agonists of the vitamin D receptor (VDR) signaling pathway - cell viability counter screen (AID 743224); note: nearly all actives have a fitted effect of over 50% in size; note: potency is the fitted concentration of half-maximal effect
Summary of the method: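 Cells: VDR-bla, 2,000/well, settled 4 h. Treatment: compounds in DMSO, 16 h, 37C/5% CO2. Readout: CellTiter-Glo luminescence after 30 min RT.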

[2] = qHTS assay to identify small molecule antagonists of the vitamin D receptor (VDR) signaling pathway - cell viability counter screen (AID 743225); note: nearly all actives have a fitted effect of over 50% in size; note: potency is the fitted concentration of half-maximal effect
Summary of the method: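 Read-out: CellTiter-Glo luminescence measured 30 min after reagent addition at room temperature. Cells were VDR-bla HEK 293T exposed 16 h at 37C, 5% CO2, to compound with 3 nM final calcitriol agonist.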

[3] = qHTS assay to identify small molecule agonists of the NFkB signaling pathway - cell viability counter screen (AID 1159515; calls by dose curve; note: nearly all actives have a fitted effect of over 55% in size; note: potency is the fitted concentration of half-maximal effect)
Summary of the method: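 Cells are seeded (2,000 NFkB-bla ME-180 per well), rested overnight, and dosed with DMSO-dissolved compounds for 5 hr at 37 C. Viability is then read by CellTiter-Glo luminescence after 30 min at room temperature.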

[4] = qHTS assay to identify small molecule agonists of the endoplasmic reticulum stress response signaling pathway (AID 1159516; active = well fitted activation curve with a large enough effect in the signal ratio in the repeat runs, not every such curve was filed as active; the % refers to the signal ratio)
Summary of the method: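 Cells are seeded at 1,500 per well and incubated overnight. Compounds in DMSO are added for 5 hr at 37 C, then beta-lactamase FRET substrate for 2 hr at room temperature, and fluorescence at 460 and 530 nm is measured.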

[5] = qHTS assay to identify small molecule agonists of the endoplasmic reticulum stress response signaling pathway - cell viability counter screen (AID 1159517; calls by dose curve; note: nearly all actives have a fitted effect of over 50% in size; note: potency is the fitted concentration of half-maximal effect)
Summary of the method: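 Cytotoxicity of test compounds toward ESRE-bla HeLa cells was assessed after 5 hr exposure. The luminescent CellTiter-Glo signal was measured 30 min after reagent addition.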

[6] = qHTS assay to identify small molecule antagonists of the retinoid-related orphan receptor gamma (ROR-gamma) signaling pathway - cell viability counter screen (AID 1159520); note: nearly all actives have a fitted effect of over 50% in size; note: potency is the fitted concentration of half-maximal effect
Summary of the method: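 Tet-on ROR gamma CHO cells (1,000/well) were plated 4 hr, given compounds in DMSO for 2 hr at 37 C, then induced with 1 uM final doxycycline for 16 hr. Viability was read as ATP by CellTiter-Glo luminescence after 30 min.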

[7] = biological target: Nuclear receptor ROR-gamma (Homo sapiens) (UniProt P51449); assay: qHTS assay to identify small molecule antagonists of the retinoid-related orphan receptor gamma (ROR-gamma) signaling pathway (AID 1159521; note: nearly all actives have a fitted effect of over 50% in size; note: potency is the fitted concentration of half-maximal effect)
Summary of the method: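 CHO Tet-on RORγ, RORE-luc reporter. Cpd 2 h pre-incubation, then dox hyclate 1 uM final, 16 h, 37 C/5% CO2. ONE-Glo luminescence; decrease = antagonist.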

[8] = qHTS assay to identify small molecule agonists of the AP-1 signaling pathway - cell viability counter screen (AID 1159525; calls by dose curve; note: nearly all actives have a fitted effect of over 55% in size; note: potency is the fitted concentration of half-maximal effect)
Summary of the method: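 Each titration point was normalised to DMSO and tetra n-octyl ammonium bromide controls. The read was Cell Titer Glo luminescence after 30 min at RT, following 5 h compound exposure of ME-180 AP-1-bla cells at 37 °C.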

[9] = qHTS assay to identify small molecule agonists of the AP-1 signaling pathway (AID 1159526; calls by dose curve)
[10] = qHTS assay to identify small molecule agonists of the RXR signaling pathway - cell viability counter screen (AID 1159529); note: nearly all actives have a fitted effect of over 50% in size; note: potency is the fitted concentration of half-maximal effect
Summary of the method: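 HEK 293T RXRa-bla cells, 2% CS-FBS; 5 h settle; cpd 16 h 37 C, 5% CO2; CellTiter-Glo 30 min RT, luminescence. Tetraoctyl ammonium bromide as positive control.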

[11] = qHTS assay to identify small molecule antagonists of the retinoid acid receptor (RAR) signaling pathway - cell viability counter screen (AID 1159551); note: nearly all actives have a fitted effect of over 35% in size; note: potency is the fitted concentration of half-maximal effect
Summary of the method: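 Cells (C3RL4) are plated, incubated overnight, dosed with compound in DMSO, then given retinol at 1 uM final. After 6 h at 37 C, CellTiter-Glo is added and luminescence read following 30 min at room temperature.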

[12] = qHTS assay to identify small molecule antagonists of the retinoic acid receptor (RAR) signaling pathway (AID 1159552; note: nearly all actives have a fitted effect of over 50% in size; note: potency is the fitted concentration of half-maximal effect)
Summary of the method: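 Cells of the C3RL4 line were seeded, incubated overnight, then dosed with compounds in DMSO followed immediately by retinol (1 uM final). Six hours later luciferase detection reagent went in; signal was measured after 30 min at RT.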

[13] = qHTS assay to identify small molecule agonists of the retinoic acid receptor (RAR) signaling pathway (AID 1159553); note: potency is the fitted concentration of half-maximal effect
Summary of the method: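 Seed C3RL4 reporter cells at 1,000 per well and incubate overnight at 37 C. Add compounds in DMSO, incubate 6 hr. Add luciferase reagent, wait 30 min at room temperature, read luminescence.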

[14] = biological target: Retinoic acid receptor RXR-alpha (Homo sapiens) (UniProt P19793); assay: qHTS assay to identify small molecule agonists of the RXR signaling pathway (AID 1159527; calls by dose curve; note: nearly all actives have a fitted effect of over 35% in size)
Summary of the method: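 Read-out: beta-lactamase FRET ratio (405 nm excitation, 460 and 530 nm emission) after 2 hr substrate loading at room temperature. Cells were RXR-alpha-UAS-bla HEK 293T treated with compounds for 16 hr in 2% charcoal-stripped FBS medium.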

[15] = qHTS assay to identify small molecule antagonists of the estrogen related receptor (ERR) signaling pathway - cell viability counter screen (AID 1224818); note: series mostly up to about 46 µM
Summary of the method: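 ERR cells, 2,000/well; 6 h settle at 37 C/5% CO2; compound pin transfer (DMSO); 17.5 h at 37 C; CellTiter-Fluor, 30 min, fluorescence read.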

[16] = qHTS assay to identify small molecule antagonists of the estrogen related receptor (ERR) signaling pathway (AID 1224819)
Summary of the method: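 qHTS in ERR cells, 2,000/well, 1536 format. Cpd (DMSO) added after 6 h settle, 18 h 37 C. One-Glo luminescence, 30 min RT.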

[17] = qHTS assay to identify small molecule agonists of the estrogen related receptor (ERR) signaling pathway (AID 1224820)
Summary of the method: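 Following a 6 h settling period, 2,000 ERR cells per well receive DMSO-dissolved compounds by pin tool and incubate 18 h at 37 C; agonist activity is scored from One-Glo luminescence read 30 min post-addition.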

[18] = qHTS assay to identify small molecule antagonists of the estrogen related receptor signaling pathway with the pleiotropic PPARgamma coactivator (PGC) cell viability counter screen (AID 1224822;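 note: series mostly up to about 46 µM; viability read after 17.5 h compound exposure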)
Summary of the method: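 Multiplexed viability counter screen run in PGC/ERR cells treated with compounds for 17.5 h at 37 C; live-cell protease signal measured by CellTiter-Fluor fluorescence.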

[19] = tested on: estrogen-related receptor alpha (ERRalpha) with PGC-1alpha coactivator, human; assay: qHTS assay to identify small molecule antagonists of the estrogen related receptor signaling pathway with the pleiotropic PPARgamma coactivator (PGC) (AID 1224821; calls by dose curve)
Summary of the method: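 Screening used NTP's PGC/ERR cells, dosed via pin tool with compound in DMSO alongside positive and negative controls. After 18 h at 37 C, One-Glo reagent sat 30 min at room temperature before luminescence detection.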

[20] = qHTS assay to identify small molecule agonists of the estrogen related receptor signaling pathway with the pleiotropic PPARgamma coactivator (PGC) (AID 1224823)
Summary of the method: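 In this quantitative high-throughput screen, an 18 h, 37 C treatment of PGC/ERR cells with compounds in DMSO preceded a One-Glo luminescence read taken after 30 min at room temperature.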

Sequence of Retinoic acid receptor RXR-alpha (Homo sapiens) (P19793 whole entry, looked up): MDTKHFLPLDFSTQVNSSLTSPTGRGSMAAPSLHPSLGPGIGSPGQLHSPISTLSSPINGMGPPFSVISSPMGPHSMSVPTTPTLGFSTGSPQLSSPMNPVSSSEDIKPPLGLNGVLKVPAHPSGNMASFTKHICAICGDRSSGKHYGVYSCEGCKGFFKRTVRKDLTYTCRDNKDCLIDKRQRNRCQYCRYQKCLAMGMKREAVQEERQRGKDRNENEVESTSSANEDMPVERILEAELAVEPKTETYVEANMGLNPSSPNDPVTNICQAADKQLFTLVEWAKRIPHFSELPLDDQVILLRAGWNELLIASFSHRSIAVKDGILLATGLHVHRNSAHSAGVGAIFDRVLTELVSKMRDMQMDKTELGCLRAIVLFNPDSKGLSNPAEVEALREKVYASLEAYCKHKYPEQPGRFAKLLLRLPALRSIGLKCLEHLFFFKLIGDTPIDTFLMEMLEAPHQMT

SMILES | Potency [1] | Potency [2] | Potency [3] | outcome [4] | Potency [5] | Potency [6] | Potency [7] | Potency [8] | Potency [9] | Potency [10] | Potency [11] | Potency [12] | Potency [13] | Potency [14] | Potency [15] | Potency [16] | outcome [17] | Potency [18] | Potency [19] | outcome [20]
c1ccc2n[nH]nc2c1 | inactive and 38.9 µM (active) | inactive | inactive | inactive | inactive | inactive | inactive | inactive | inactive | inactive | inactive | inactive | inactive | – | – | – | – | – | – | –
CC[C@@H](N)CO | inactive | – | inactive | inactive | inactive | inactive | inactive | inactive | inactive | inactive | inactive | inactive | inactive | – | – | – | – | – | – | –
C=C(C)C(=O)O | inactive | inactive | inactive | inactive | inactive | inactive | inactive | inactive | inactive | inactive | inactive | – | – | – | – | – | – | – | – | –
Cc1ccnc2c1NC(=O)c1cccnc1N2C1CC1 | inactive | inactive | inactive | inactive | inactive | inactive | inactive | inactive | inactive | inactive | inactive | inactive | inactive | – | – | – | – | – | – | –
CC1=C(C=O)C(C)(C)CC=C1 | inactive | inactive | inactive | inactive | inactive | inactive | inactive | inactive | inactive | inactive | inactive | inactive | inactive | – | – | – | – | – | – | –
O=C1Nc2ccccc2C1(c1ccc(O)cc1)c1ccc(O)cc1 | inactive | inactive | 0.174 µM (active) | inactive | inactive | inactive | inactive | – | – | inactive | inactive | 61.1 µM (active) | inactive | inactive | – | – | – | – | – | –
COc1ccc(CCN2CCC(Nc3nc4ccccc4n3Cc3ccc(F)cc3)CC2)cc1 | 3.98 µM (active) and 10.6 µM (active) | 6.3 µM (active) and 23.9 µM (active) | 17.8 µM (active) | inactive | 31.6 µM (active) | 17.6 µM (active) and 26.6 µM (active) | 9.9 µM (active) and 11.9 µM (active) | 35.4 µM (active) and inactive | inactive | 8.9 µM (active) and 21.3 µM (active) | 44.2 µM (active) | 2.11 µM (active) | – | – | – | – | – | – | – | –
CC1=CC(=O)c2ccccc2C1=O | 17.4 µM (active) and 11.9 µM (active) | 17.4 µM (active) and 21.3 µM (active) | 24.5 µM (active) | inactive | 43.6 µM (active) | 15.4 µM (active) and 29.8 µM (active) | 12.2 µM (active) | 17.4 µM (active) | – | 24.5 µM (active) and 21.3 µM (active) | 27.3 µM (active) | 30.6 µM (active) | inactive | – | – | – | – | – | – | –
CCc1cc(C(C)(C)C)c(O)c(C(C)(C)C)c1 | inactive | inactive | inactive | inactive | inactive | inactive | inactive | inactive | inactive | inactive | inactive | inactive | inactive | – | – | – | – | – | – | –
CC(=O)CC(=O)Nc1ccc2[nH]c(=O)[nH]c2c1 | inactive | inactive | inactive | inactive | inactive | inactive | inactive | inactive | inactive | inactive | inactive | inactive | inactive | – | – | – | – | – | – | –
[Cl][In]([Cl])[Cl] | inactive | inactive | inactive | inactive | inactive | inactive | inactive | inactive | inactive | inactive | inactive | – | inactive | – | inactive | inactive | inactive | inactive | – | –
C=CC(=O)OCCCCCCOC(=O)C=C | 44.2 µM (active) and inactive | inactive | inactive | inactive | inactive | inactive | – | inactive | – | inactive | – | 13.9 µM (active) and 21.7 µM (active) | inactive | – | – | – | – | – | – | –
NNCCc1ccccc1 | inactive | inactive | inactive | inactive | inactive | inactive | inactive | inactive | inactive | inactive | inactive | inactive | 1.37 µM (active) and 9.44 µM (active) | – | inactive | – | – | inactive | – | –
OCCN1CCNCC1 | inactive | inactive | inactive | inactive | inactive | 60.5 µM (active) and inactive | – | inactive | inactive | inactive | inactive | – | – | – | – | – | – | – | – | –
COc1nc(C)nc(Cl)c1NC1=NCCN1 | inactive | inactive | inactive | inactive | inactive | inactive | inactive | inactive | inactive | inactive | inactive | inactive | inactive | – | inactive | – | – | inactive | – | –
OCCOCCN1CCN(C(c2ccccc2)c2ccc(Cl)cc2)CC1 (centres undefined) | inactive | inactive | inactive | inactive | inactive | inactive | 47.9 µM (active) and inactive | inactive | inactive | 21.6 µM (active) | inactive | 60.3 µM (active) and inactive | inactive | – | – | – | – | – | – | –
CNC1(C)C2CCC(C2)C1(C)C (centres undefined) | – | inactive | inactive | inactive | inactive | inactive | inactive | inactive | inactive | inactive | inactive | inactive | inactive | – | inactive | inactive | inactive | inactive | inactive | inactive
Cc1ccc(-c2cc(C(F)(F)F)nn2-c2ccc(S(N)(=O)=O)cc2)cc1 | inactive | 48.8 µM (active) | inactive | inactive | inactive | 60.9 µM (active) and 54.5 µM (active) | – | 48.8 µM (active) and 54.9 µM (active) | – | 48.8 µM (active) and 21.9 µM (active) | 60.9 µM (active) and inactive | 43.1 µM (active) and 27.3 µM (active) and 29.8 µM (active) | – | – | inactive | – | inactive | inactive | inactive | inactive
CC(=O)Nc1ccc(C(=O)CCl)cc1 | inactive and 54.9 µM (active) | inactive | inactive | inactive | inactive and 27.5 µM (active) | inactive and 13.7 µM (active) | inactive and 13.7 µM (active) | inactive | inactive | inactive | inactive | inactive and 48.6 µM (active) | inactive | – | – | – | – | – | – | –
